Experimental data: PubChem BioAssay (NCI)
Compounds without any hit were thinned out: in the full panel of roughly 83,000, 20% have a hit.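 Interpretation: 100, growth as untreated; towards 0, rising growth inhibition; 0, no net growth; 0 to -100, cell death. Compounds scoring below 10 were considered active.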 Activity calls are given as the source filed them.

Assays:
Test in all cases: NCI-60 one-dose screen, 48 h (100 = growth as untreated, 0 = no growth, -100 = all killed)
Conditions in all cases: 10 µM unless noted
NCI-H23 lung = tested on: NCI-H23 lung
NCI-H226 lung = tested on: NCI-H226 lung
NCI-H322M lung = tested on: NCI-H322M lung
HOP-62 NSCLC = tested on: HOP-62 NSCLC
NCI-H460 lung = tested on: NCI-H460 lung
HOP-92 NSCLC = tested on: HOP-92 NSCLC
NCI-H522 lung = tested on: NCI-H522 lung
A549/ATCC NSCLC = tested on: A549/ATCC NSCLC
786-0 renal = tested on: 786-0 renal
COLO 205 colon = tested on: COLO 205 colon

Measured: growth

COc1ccc(C(=NNS(=O)(=O)c2ccc(C)cc2)c2ccccc2)cc1OC
inactive: NCI-H23 lung 99.5% | NCI-H226 lung 99.5% | NCI-H322M lung 92.9% | HOP-62 NSCLC 102% | NCI-H460 lung 105% | HOP-92 NSCLC 90.4% | NCI-H522 lung 92.4% | A549/ATCC NSCLC 96.1% | 786-0 renal 99.1% | COLO 205 colon 111%

CC1=C(C)C(=O)C(Nc2ccc3c(c2)OCCO3)=C(Br)C1=O
inactive: NCI-H23 lung 85.2% | NCI-H226 lung 85.6% | NCI-H322M lung 102% | HOP-62 NSCLC 97.6% | NCI-H460 lung 102% | HOP-92 NSCLC 68.2% | NCI-H522 lung 96.9% | A549/ATCC NSCLC 107% | 786-0 renal 105% | COLO 205 colon 126%

CN1CCN(c2ccc(Nc3nc(NCCNS(=O)(=O)c4ccccc4)c4sccc4n3)cc2)CC1
inactive: NCI-H23 lung 97.5% | NCI-H226 lung 94.2% | NCI-H322M lung 94.9% | HOP-62 NSCLC 98.7% | NCI-H460 lung 104% | HOP-92 NSCLC 57.3% | NCI-H522 lung 95% | A549/ATCC NSCLC 104% | 786-0 renal 99.2% | COLO 205 colon 110%

Cc1[nH]c(C(=O)Nc2ccccc2OCc2cccc(C(=O)NC3CCNC3)c2)c(Cl)c1Cl (stereo not given)
inactive: NCI-H226 lung 87.2% | NCI-H322M lung 70.2% | HOP-92 NSCLC 70.2%
active: NCI-H23 lung 8.19% | HOP-62 NSCLC 6.22% | NCI-H460 lung -62.9% | NCI-H522 lung -0.407% | A549/ATCC NSCLC -51.2% | 786-0 renal -69.2% | COLO 205 colon -43.3%

CC1=C(C)C(=O)C(Nc2cccc(C(F)(F)F)c2)=C(Br)C1=O
inactive: NCI-H23 lung 88.8% | NCI-H226 lung 83.2% | NCI-H322M lung 100% | HOP-62 NSCLC 81.1% | NCI-H460 lung 96.4% | HOP-92 NSCLC 25% | NCI-H522 lung 29.2% | A549/ATCC NSCLC 94.4% | 786-0 renal 97% | COLO 205 colon 115%

O=C(COc1ccc(/C=C2\C(=O)Nc3ccc(Cl)cc32)cc1)Nc1ccc(Cl)cc1
inactive: NCI-H23 lung 59.7% | NCI-H226 lung 74% | NCI-H322M lung 74.3% | HOP-62 NSCLC 63.2% | NCI-H460 lung 23.7% | HOP-92 NSCLC 93.5% | NCI-H522 lung 45.3% | A549/ATCC NSCLC 57% | 786-0 renal 68.3% | COLO 205 colon 90.5%

CC[C@]12CC(C(=O)OC)=C3Nc4ccccc4[C@@]34CCN(C14)[C@@H]1c3cc4c(cc3O[C@@H]1[C@H]2O)NC1=C(C(=O)OC)C[C@@]2(CC)C3N(CC[C@@]143)C[C@H]1O[C@H]12 (stereo not given in full)
inactive: NCI-H23 lung 10.2% | NCI-H226 lung 18.9% | NCI-H322M lung 28.8% | HOP-62 NSCLC 29% | NCI-H460 lung 15.3% | A549/ATCC NSCLC 21.9% | 786-0 renal 23.2%
active: HOP-92 NSCLC -2.19% | NCI-H522 lung 1.97% | COLO 205 colon -1.32%

C[C@@H]1OCC2(CCN(c3cnc(C(=O)Nc4cc(F)cc5cccnc45)cn3)CC2)[C@@H]1N
active: COLO 205 colon 9.27%
inactive: NCI-H23 lung 82.2% | NCI-H226 lung 78.6% | NCI-H322M lung 85.3% | HOP-62 NSCLC 83.8% | NCI-H460 lung 93.5% | HOP-92 NSCLC 45.7% | NCI-H522 lung 34.8% | A549/ATCC NSCLC 82.2% | 786-0 renal 71.3%

CN1CCN(c2ccc(Nc3nc(NCCCNS(=O)(=O)c4ccc(C(F)(F)F)cc4)c4sccc4n3)cc2)CC1
active: NCI-H23 lung 2.34% | NCI-H322M lung -1.68% | HOP-62 NSCLC -49.1% | NCI-H460 lung -47.8% | HOP-92 NSCLC -55.9% | NCI-H522 lung -85.6% | A549/ATCC NSCLC -12.1% | 786-0 renal -82.2% | COLO 205 colon -76%
inactive: NCI-H226 lung 57.9%

N#Cc1c(-c2ccc(Br)cc2)cc(-c2c[nH]c3ccccc23)nc1N
inactive: NCI-H23 lung 51.3% | NCI-H226 lung 60% | NCI-H322M lung 67.6% | HOP-62 NSCLC 42.5% | NCI-H460 lung 16.7% | HOP-92 NSCLC 43.6% | NCI-H522 lung 11% | A549/ATCC NSCLC 42.1% | 786-0 renal 79.7% | COLO 205 colon 51.5%

NC(N)=NS(=O)(=O)c1ccc(N=Nc2c(N)nn(-c3ccc([N+](=O)[O-])cc3[N+](=O)[O-])c2N)cc1
inactive: NCI-H23 lung 98.1% | NCI-H226 lung 93.3% | NCI-H322M lung 92.9% | HOP-62 NSCLC 104% | NCI-H460 lung 107% | HOP-92 NSCLC 88.2% | NCI-H522 lung 97.2% | A549/ATCC NSCLC 103% | 786-0 renal 103% | COLO 205 colon 106%

COc1cc2cc(Oc3ccc(NC(=O)c4cc(C(F)(F)F)cc(C(F)(F)F)c4)cc3)c(C)nc2cc1OCCN1CCOCC1
inactive: NCI-H23 lung 66.9% | NCI-H226 lung 70.3% | NCI-H322M lung 98% | HOP-62 NSCLC 88.6% | NCI-H460 lung 61.6% | HOP-92 NSCLC 44.8% | NCI-H522 lung 58.1% | A549/ATCC NSCLC 61.4% | 786-0 renal 25.3% | COLO 205 colon 66.7%

CC1CCN(CC(=O)Nn2c(COc3ccccc3)nc3ccccc3c2=O)CC1
inactive: NCI-H23 lung 91.7% | NCI-H226 lung 84.6% | NCI-H322M lung 95.4% | HOP-62 NSCLC 91.9% | NCI-H460 lung 90.6% | HOP-92 NSCLC 96.2% | NCI-H522 lung 75.4% | A549/ATCC NSCLC 90.9% | 786-0 renal 99% | COLO 205 colon 84.1%

C=C(C=O)[C@@H]1CC[C@]2(C(=O)O)CC[C@]3(C)C(CC[C@@H]4[C@@](C)(CCC#N)[C@H](C(=C)C=O)CC[C@]43C)[C@@H]12 (stereo not given in full)
inactive: NCI-H23 lung 17.6% | NCI-H322M lung 98.6% | HOP-62 NSCLC 115% | NCI-H460 lung 96.7% | HOP-92 NSCLC 13.6% | NCI-H522 lung 81.4% | A549/ATCC NSCLC 82.7% | 786-0 renal 59.7% | COLO 205 colon 108%
active: NCI-H226 lung -16.4%

CC1(C)CC[C@]23CC[C@]4(C)[C@H](CC[C@@H]5[C@@]6(C)CC[C@H](NCO)C(C)(C)[C@@H]6CC[C@]54C)[C@H]2[C@H]1OC3
active: NCI-H460 lung -41.1% | COLO 205 colon -48.5%
inactive: NCI-H23 lung 55.7% | NCI-H226 lung 97.2% | NCI-H322M lung 84.2% | HOP-62 NSCLC 79.8% | HOP-92 NSCLC 40.1% | NCI-H522 lung 101% | A549/ATCC NSCLC 60.5% | 786-0 renal 64.3%

C#CCN(C)CCCOc1ccc(NC(=O)CCCCCCCCC(=O)NO)cc1Cl
inactive: NCI-H23 lung 54.2% | NCI-H226 lung 73.2% | NCI-H322M lung 92.2% | HOP-62 NSCLC 77.6% | NCI-H460 lung 81.8% | HOP-92 NSCLC 64.8% | NCI-H522 lung 51.9% | A549/ATCC NSCLC 72.9% | 786-0 renal 87.9% | COLO 205 colon 76.1%

CCCCCCOC(=O)c1cc(-c2ccc(F)cc2)nc2ccccc12
inactive: NCI-H23 lung 90.3% | NCI-H226 lung 91.2% | NCI-H322M lung 94.9% | HOP-62 NSCLC 94.4% | NCI-H460 lung 103% | HOP-92 NSCLC 65.9% | NCI-H522 lung 82.8% | A549/ATCC NSCLC 101% | 786-0 renal 107% | COLO 205 colon 107%

O=C(CCCCCCNC(=O)C(O)(O)C(F)(F)F)Nc1ccc(Cl)cc1
active: HOP-62 NSCLC 4.42% | HOP-92 NSCLC 6.13% | NCI-H522 lung -22.3% | COLO 205 colon -57.4%
inactive: NCI-H23 lung 24.3% | NCI-H226 lung 66.6% | NCI-H322M lung 44% | NCI-H460 lung 23.3% | A549/ATCC NSCLC 20.7% | 786-0 renal 35.7%

Fc1ccc(-c2cn3c(-c4c[nH]c5ccc(Br)cc45)csc3n2)cc1
inactive: NCI-H23 lung 30.4% | NCI-H226 lung 59.8% | NCI-H322M lung 81.4% | HOP-62 NSCLC 34.8% | NCI-H460 lung 52.9% | HOP-92 NSCLC 22.2% | NCI-H522 lung 85.1% | A549/ATCC NSCLC 78.6% | 786-0 renal 97.2% | COLO 205 colon 76.9%

COC(=O)CCSC1=C(C)C(=O)c2ccccc2C1=O
inactive: NCI-H23 lung 71.3% | NCI-H226 lung 86.7% | NCI-H322M lung 99% | HOP-62 NSCLC 107% | NCI-H460 lung 101% | HOP-92 NSCLC 88.6% | NCI-H522 lung 62.4% | A549/ATCC NSCLC 106% | 786-0 renal 103% | COLO 205 colon 120%

Cc1nc(N)sc1-c1csc(Nc2ccc(C(F)(F)F)cc2)n1
active: NCI-H522 lung -56.3%
inactive: NCI-H23 lung 34.4% | NCI-H226 lung 37.4% | NCI-H322M lung 61.4% | HOP-62 NSCLC 47.3% | NCI-H460 lung 25.1% | HOP-92 NSCLC 37.3% | A549/ATCC NSCLC 45.1% | 786-0 renal 38.6% | COLO 205 colon 19.6%

COc1cccc2c1[C@H](OC)[C@]13O[C@@]1(C2=O)[C@H](O)[C@H](C)[C@@](O)(C(=O)[C@@H]1O[C@H]1C)[C@@H]3O
active: NCI-H23 lung -63.9% | NCI-H226 lung -54.4% | NCI-H322M lung 1.69% | HOP-62 NSCLC -26% | NCI-H460 lung -33.2% | HOP-92 NSCLC -16.8% | NCI-H522 lung -31.9% | A549/ATCC NSCLC -16.7% | 786-0 renal -16.9% | COLO 205 colon -44.9%

CCOP(=O)(OCC)OC[C@]12CC[C@@H](C)[C@H](C)C1C1=CC[C@@H]3[C@@]4(C)CCCNC(C)(C)[C@@H]4CC[C@@]3(C)[C@]1(C)CC2 (stereo not given in full)
active: NCI-H460 lung -68.2% | COLO 205 colon -50.7%
inactive: NCI-H23 lung 31.7% | NCI-H226 lung 62.5% | NCI-H322M lung 81.7% | HOP-62 NSCLC 65% | HOP-92 NSCLC 34.8% | NCI-H522 lung 57.2% | A549/ATCC NSCLC 18.2% | 786-0 renal 14.9%

O=c1c2cc(-c3ccc(F)cc3F)ccc2n(Nc2ccccc2)c(=O)n1-c1cccc(C(F)(F)F)c1
inactive: NCI-H226 lung 14.7% | HOP-62 NSCLC 10.9% | A549/ATCC NSCLC 10.5% | 786-0 renal 48.2% | COLO 205 colon 74.1%
active: NCI-H23 lung 2.36% | NCI-H322M lung 7.15% | NCI-H460 lung 9.35% | HOP-92 NSCLC -33.3% | NCI-H522 lung -5.32%

COc1ccc(NC2=C(Br)C(=O)C(C)=C(C)C2=O)cc1OC
inactive: NCI-H23 lung 89.8% | NCI-H226 lung 88.2% | NCI-H322M lung 106% | HOP-62 NSCLC 104% | NCI-H460 lung 101% | NCI-H522 lung 89.6% | A549/ATCC NSCLC 98.7% | 786-0 renal 106% | COLO 205 colon 125%
active: HOP-92 NSCLC -60.8%
